# Screens: PubChem, The Scripps Research Institute Molecular Screening Center
# This excerpt belongs to a sample that is enriched for hits.
# TTR transcr act: activators of transthyretin transcription; SH-SY5Y TTR promoter Gaussia luciferase, luminescence; 100% = recombinant luciferase protein wells; activation, % at 16.7 µM; 92,000 tested, 1.3% active;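 active means activation above the mean of all tested compounds plus 3 SD, cut at about 9.5% in these data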;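 further: cells exposed to compounds for one day before reading; 0% = median of all test compound wells on the plate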
# HuH7 TTR inh: decreases TTR transcription in HuH7 cells in activator counter-screen; shares compounds with TTR transcr act; HuH7 TTR promoter-Gaussia luciferase reporter, luminescence; inhibition, % at 16.7 µM; 1,100 tested, 4% active;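 active means average inhibition above the solvent-only control wells' mean plus 3 SD, cut at about 15% in these data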;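 further: 0% = cells with DMSO only and 100% = cells with inhibitor control FD; inhibitors lower well luminescence so higher value means more inhibition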
# TTR up confirm: confirmation of human transthyretin transcription activators; shares compounds with TTR transcr act; activation, % at 16.7 µM; 1,100 tested, under 10 active; AID 1117280; SHSY5Y TTR promoter Gaussia luciferase, luminescence; 100% = purified Lucia enzyme wells, no cells;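 active means mean activation above a set limit taken from the earlier primary screen, cut at about 11% in these data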;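 further: 0% = DMSO-treated cells and 100% = recombinant Lucia luciferase without cells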
# Numbers without * were called inactive.
SMILES,TTR transcr act,others
CCCCOc1ccc(Cc2c(O)nc(SC)[nH]c2=O)cc1,9.9*,HuH7 TTR inh=-22;TTR up confirm=1
O=C1C[C@@H](O)[C@H](O)c2cccc(O)c21,1,
CN1CCN(c2ccc(Cl)cc2NC(=O)/C=C/c2cccc(F)c2)CC1,-1,
COC(C/C=C/[C@@H](O)[C@H](C)OCc1ccccc1)OC,1,
COc1ccc(C)cc1NC(=O)C1CCC(CNc2c(N3CCOCC3)c(=O)c2=O)CC1 (stereo not given),0,
COc1cccc(C(CNC(=O)C2CCN(C(=O)Nc3ccccc3)CC2)N(C)C)c1 (stereo not given),1,
O=C(NCCc1c[nH]c2ccccc12)OCc1cn(Cc2ccccc2F)nn1,-1,
Cc1ccc(OCCN2C(=O)C(=O)c3cccc(C)c32)cc1,-3,
Cc1cc2ccc3ccccc3c2cc1CN(C)C,6,
O=C(O)c1cccc(C(=O)c2cccc3ccccc23)c1,-1,
COC(=O)c1ccccc1NC(=O)NC1CCCC1,15*,HuH7 TTR inh=-2;TTR up confirm=-1
CCCC1CCC2(CC1)CCC2OC(=O)Nc1ccc(F)cc1 (stereo not given),0,
CC1(C)Oc2ccc3ccc(=O)oc3c2-c2cn[nH]c21,10*,HuH7 TTR inh=6;TTR up confirm=0
COC(=O)[C@]12C[C@H](CC(=O)N3CCCC3)C(=O)N(Cc3ccc(Cl)cc3Cl)C1=C[C@H](C(C)C)O[C@@H]2C1CC1,-1,
COC(=O)c1ccccc1NC(=O)CN1C(=O)c2ccccc2C1=O,5,
C=C(C)C(=O)Nc1cccc(C2=NOC3(C2)C[C@@H](C(N)=O)N(C(=O)C2(C)CC2)C3)c1 (stereo not given in full),5,
CCOC(=O)C1=C(c2ccccc2)NC(=O)NC1c1ccc(OC)cc1 (stereo not given),0,
COc1ccc2[nH]c3c(c2c1)CCN[C@]31C(=O)N(C)c2ccc(Br)cc21,0,
Cc1ccc(NS(=O)(=O)c2cc3c(cc2Cl)NC(=O)CO3)cc1C,1,
Cc1cccc(Oc2nc(-c3ccccc3)cc(C)c2S(C)(=O)=O)c1C,12*,HuH7 TTR inh=-9;TTR up confirm=-1
CC(C)N(C[C@@H]1CSCCS(=O)(=O)N1)C(C)C,-1,
COc1ccc(S(=O)(=O)N2CCOC2CNC(=O)C(=O)NCc2ccccc2OC)cc1 (stereo not given),-1,
CC(=O)N1C[C@H]2CON(C)[C@H]2C[C@H]1c1ccc(-c2ccccc2)cc1,0,
COc1cccc(C2CC(=O)Nc3cc(OC)c(OC)cc32)c1 (stereo not given),0,
O=C(NC1CCC1)O[C@H]1CC[C@@]23CCCN2C(=O)CCC[C@H]3C1,-2,
SMILES,TTR transcr act,others
CCC[C@H]1OC(=O)[C@@H]2CCCN2C(=O)[C@H]([C@H](C)Cc2ccccc2)NC(=O)[C@@H]2CCCN2C(=O)[C@@H]2CCCN2C(=O)[C@H](C(C)C)OC(=O)[C@@H]2CCCN2C(=O)[C@H](C(C)C)NC(=O)C1(C)C,-1,
COc1ccc(-c2[nH]nc3oc(=O)cc(C)c23)cc1,16*,HuH7 TTR inh=-18;TTR up confirm=-1
C=C1CCC2C(C)(C)CCC[C@]2(C)[C@H]1CC1=C(O)C(=O)C(CO)=CC1=O (stereo not given in full),-1,
CC(C)CCNC(=O)[C@@H](Cc1ccccc1)NC(=O)CC[C@H]1O[C@@H](n2ccc(=O)[nH]c2=O)[C@H](O)[C@@H]1O,0,
Nc1c(C(=O)NCC2CCCO2)c2nc3ccccc3nc2n1-c1ccccc1 (stereo not given),11*,HuH7 TTR inh=-15;TTR up confirm=0
Cn1c(=O)c2c(ncn2CC(=O)N2CCN(S(=O)(=O)c3ccc(F)cc3)CC2)n(C)c1=O,-1,
CCn1c(SCC(=O)Nc2ccc(OC)cc2)nc2nc3c(cc2c1=O)CCCC3,-1,
COC(=O)[C@]12C[C@H](CC(=O)NCc3cccc4ccccc34)C(=O)N(CCc3ccc(OC)c(OC)c3)C1=C[C@H](C(C)C)O[C@@H]2C1CC1,0,
CCCC1CCC2(CC1)CCC2OC(=O)Nc1ccccc1C (stereo not given),7,
CC1SC(c2ccccc2Cl)NC1=O (stereo not given),11*,HuH7 TTR inh=-4;TTR up confirm=0
CC1CCN(c2nnc(N3CCC(C)CC3)c3ccccc23)CC1,15*,
CCOC(=O)[C@]12CCCC=C1N(CCCOC)C(=O)[C@@H]2CC(=O)N1CCC(c2ccccc2)CC1,0,
CCNc1ccc(S(=O)(=O)N(C)C)cc1NCC(=O)Nc1ccc(F)c(Cl)c1,-2,
Cc1ccc(C)c(S(=O)(=O)N2CCC3(CC2)OCCO3)c1,-1,
OCc1nc2ccccc2n1CC(O)Cn1ccc2ccccc21 (stereo not given),-5,
CCn1c(=O)cc(SCC(=O)N2CCN(Cc3ccc4c(c3)OCO4)CC2)c2ccccc21,1,
Cc1cccc(C(=O)NCCc2n[nH]c(=S)n2C)c1,0,
CSc1ncccc1C(=O)OCc1ccccc1F,5,
O=C(O)CCn1[nH]c(=O)ccc1=O,27*,HuH7 TTR inh=-9;TTR up confirm=1
O=C(COCc1nc2ccccc2c(=O)[nH]1)NCC1CCCCC1,13*,HuH7 TTR inh=-15;TTR up confirm=0
